Results as given in PubChem BioAssay AID1159580 (chemical genetic matrix, 2015).
Several values for one entry are separate records, joined by “and”; a condition that tells them apart may be missing. Equal values may be shown once. Out of some 5,500 compounds screened, about 2,000 (36%) were called active. Another 18% or so got no clear call; they are omitted. Rule as the data show it: active = normalized growth mostly below about 0.91 (no sharp cut-off); inconclusive = no clear call, values can overlap the other calls; inactive = mostly above about 0.92. This is one part of the list.

Assay: chemical genetic growth profiling, strain panel (AID 1159580);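 also: tested at 20 µM; growth read once vehicle control cultures reached saturation at 30 °C; 1 = growth at the plate median or of vehicle wells; lower values mean less growth of the strain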
Settings: growth OD

Measured: normalized growth

COC(=O)C1=C(C)NC(C)=C(C(=O)OCCN(C)Cc2ccccc2)C1c1cccc([N+](=O)[O-])c1 (stereo unspecified)
inactive: S. cerevisiae deletion strains, locus YJR075W, strain HOC1, stronger effect = lower value 0.973 and 0.963 | S. cerevisiae deletion strains, locus YKL009W, strain mrt4, stronger effect = lower value 0.97 | S. cerevisiae deletion strains, locus YKL068W, stronger effect = lower value 0.994 | S. cerevisiae deletion strains, locus YKL085W, strain MDH1 (second series), stronger effect = lower value 0.993 | S. cerevisiae deletion strains, locus YKL085W, strain MDH1, stronger effect = lower value 0.993 | S. cerevisiae deletion strains, locus YKL160W, strain elf1, stronger effect = lower value 0.963 | S. cerevisiae deletion strains, locus YKL190W, strain CNB1, stronger effect = lower value 0.99 | S. cerevisiae deletion strains, locus YKR001C, strain vps1, stronger effect = lower value 1.01 | S. cerevisiae deletion strains, locus YKR026C, strain gcn3, stronger effect = lower value 0.97 | S. cerevisiae deletion strains, locus YKR091W, strain srl3, stronger effect = lower value 0.993 | S. cerevisiae deletion strains, locus YLL001W, strain dnm1, stronger effect = lower value 0.98 | S. cerevisiae deletion strains, locus YLL026W, stronger effect = lower value 0.998 | S. cerevisiae deletion strains, locus YLL041C, strain sdh2, stronger effect = lower value 0.968 | S. cerevisiae deletion strains, locus YLR027C, strain aat2, stronger effect = lower value 0.988 | S. cerevisiae deletion strains, locus YLR039C, strain RIC1, stronger effect = lower value 0.999 | S. cerevisiae deletion strains, locus YLR058C, strain SHM2, stronger effect = lower value 0.963 | S. cerevisiae deletion strains, locus YLR102C, strain apc9, stronger effect = lower value 0.987 | S. cerevisiae deletion strains, locus YLR113W, strain HOG1, stronger effect = lower value 0.93 | S. cerevisiae deletion strains, locus YLR221C, strain rsa3, stronger effect = lower value 0.982 | S. cerevisiae deletion strains, locus YLR258W, strain gsy2, stronger effect = lower value 0.973 | S. cerevisiae deletion strains, locus YLR262C, strain YPT6 (second series), stronger effect = lower value 0.952 | S. cerevisiae deletion strains, locus YLR262C, strain YPT6, stronger effect = lower value 0.947 | S. cerevisiae deletion strains, locus YLR268W, strain sec22, stronger effect = lower value 1 | S. cerevisiae deletion strains, locus YLR320W, strain mms22, stronger effect = lower value 0.986 | S. cerevisiae deletion strains, locus YLR330W, strain CHS5, stronger effect = lower value 0.993 | S. cerevisiae deletion strains, locus YLR342W, strain FKS1 (second series), stronger effect = lower value 0.957 | S. cerevisiae deletion strains, locus YLR342W, strain FKS1, stronger effect = lower value 0.996 | S. cerevisiae deletion strains, locus YLR357W, strain rsc2, stronger effect = lower value 0.965 | S. cerevisiae deletion strains, locus YLR370C, strain arc18, stronger effect = lower value 0.984 | S. cerevisiae deletion strains, locus YLR371W, strain rom2, stronger effect = lower value 0.967 | S. cerevisiae deletion strains, locus YLR384C, strain iki3, stronger effect = lower value 0.98 | S. cerevisiae deletion strains, locus YLR418C, strain cdc73, stronger effect = lower value 0.96 | S. cerevisiae deletion strains, locus YML016C, strain PPZ1, stronger effect = lower value 0.99 | S. cerevisiae deletion strains, locus YML032C, strain rad52, stronger effect = lower value 0.961 | S. cerevisiae deletion strains, locus YML120C, strain ndi1, stronger effect = lower value 1.02 | S. cerevisiae deletion strains, locus YML124C, strain tub3, stronger effect = lower value 0.992 | S. cerevisiae deletion strains, locus YMR058W, strain fet3, stronger effect = lower value 0.993 | S. cerevisiae deletion strains, locus YMR078C, strain ctf18, stronger effect = lower value 0.977 | S. cerevisiae deletion strains, locus YMR125W, strain sto1, stronger effect = lower value 0.978 | S. cerevisiae deletion strains, locus YMR129W, stronger effect = lower value 1 | S. cerevisiae deletion strains, locus YMR205C, strain PFK2, stronger effect = lower value 0.986 | S. cerevisiae deletion strains, locus YMR223W, strain ubp8, stronger effect = lower value 0.978 | S. cerevisiae deletion strains, locus YMR231W, strain pep5, stronger effect = lower value 0.998 | S. cerevisiae deletion strains, locus YMR263W, strain SAP30, stronger effect = lower value 0.988 | S. cerevisiae deletion strains, locus YMR307W, strain GAS1, stronger effect = lower value 0.744 | S. cerevisiae deletion strains, locus YNL067W, strain RPL9B, stronger effect = lower value 0.999 | S. cerevisiae deletion strains, locus YNL071W, strain lat1, stronger effect = lower value 0.97 | S. cerevisiae deletion strains, locus YNL128W, strain TEP1, stronger effect = lower value 0.987 and 1.05 | S. cerevisiae deletion strains, locus YNL153C, strain GIM3, stronger effect = lower value 0.98 | S. cerevisiae deletion strains, locus YNL175C, strain NOP13, stronger effect = lower value 1 | S. cerevisiae deletion strains, locus YNL183C, strain NPR1, stronger effect = lower value 0.923 | S. cerevisiae deletion strains, locus YNL197C, strain WHI3, stronger effect = lower value 1.02 | S. cerevisiae deletion strains, locus YNL209W, strain ssb2, stronger effect = lower value 0.978 | S. cerevisiae deletion strains, locus YNL224C, strain SQS1, stronger effect = lower value 0.993 | S. cerevisiae deletion strains, locus YNL233W, strain BNI4, stronger effect = lower value 0.981 | S. cerevisiae deletion strains, locus YNL248C, strain rpa49, stronger effect = lower value 0.968 | S. cerevisiae deletion strains, locus YNL250W, strain rad50, stronger effect = lower value 0.981 | S. cerevisiae deletion strains, locus YNL271C, strain bni1, stronger effect = lower value 1 | S. cerevisiae deletion strains, locus YNL298W, strain CLA4, stronger effect = lower value 0.996 | S. cerevisiae deletion strains, locus YNL307C, strain MCK1, stronger effect = lower value 0.968 | S. cerevisiae deletion strains, locus YNL322C, strain KRE1 (second series), stronger effect = lower value 0.996 | S. cerevisiae deletion strains, locus YNL322C, strain KRE1, stronger effect = lower value 0.995 | S. cerevisiae deletion strains, locus YNR049C, strain mso1, stronger effect = lower value 0.974 | S. cerevisiae deletion strains, locus YNR052C, strain pop2, stronger effect = lower value 0.999 | S. cerevisiae deletion strains, locus YOL006C, strain TOP1, stronger effect = lower value 1.01 | S. cerevisiae deletion strains, locus YOL012C, strain htz1 0.795 | S. cerevisiae deletion strains, locus YOL147C, strain pex11, stronger effect = lower value 0.99 | S. cerevisiae deletion strains, locus YOR001W, strain rrp6, stronger effect = lower value 0.994 | S. cerevisiae deletion strains, locus YOR061W, strain CKA2, stronger effect = lower value 0.964 | S. cerevisiae deletion strains, locus YOR069W, strain VPS5, stronger effect = lower value 1.01 | S. cerevisiae deletion strains, locus YOR070C, strain gyp1, stronger effect = lower value 0.979 | S. cerevisiae deletion strains, locus YOR080W, strain dia2, stronger effect = lower value 0.979 | S. cerevisiae deletion strains, locus YOR083W, strain WHI5 (second series), stronger effect = lower value 1.01 | S. cerevisiae deletion strains, locus YOR083W, strain WHI5, stronger effect = lower value 1 | S. cerevisiae deletion strains, locus YOR106W, strain vam3, stronger effect = lower value 0.971 | S. cerevisiae deletion strains, locus YOR136W, strain idh2, stronger effect = lower value 0.984 | S. cerevisiae deletion strains, locus YOR144C, strain elg1, stronger effect = lower value 0.999 | S. cerevisiae deletion strains, locus YOR184W, strain ser1, stronger effect = lower value 0.956 | S. cerevisiae deletion strains, locus YOR231W, strain MKK1, stronger effect = lower value 0.969 | S. cerevisiae deletion strains, locus YOR265W, strain rbl2, stronger effect = lower value 0.999 | S. cerevisiae deletion strains, locus YOR270C, strain vph1, stronger effect = lower value 0.939 | S. cerevisiae deletion strains, locus YOR290C, strain snf2, stronger effect = lower value 0.975 | S. cerevisiae deletion strains, locus YOR316C, strain cot1, stronger effect = lower value 0.98 | S. cerevisiae deletion strains, locus YPL051W, strain arl3, stronger effect = lower value 0.979 | S. cerevisiae deletion strains, locus YPL055C, strain LGE1, stronger effect = lower value 0.951 and 0.966 | S. cerevisiae deletion strains, locus YPL078C, strain atp4, stronger effect = lower value 0.995 | S. cerevisiae deletion strains, locus YPL106C, strain sse1, stronger effect = lower value 0.887 | S. cerevisiae deletion strains, locus YPL240C, strain hsp82, stronger effect = lower value 0.985 | S. cerevisiae deletion strains, locus YPL241C, strain CIN2, stronger effect = lower value 0.991 and 0.972 | S. cerevisiae deletion strains, locus YPL256C, strain CLN2, stronger effect = lower value 0.957 | S. cerevisiae deletion strains, locus YPR119W, strain clb2, stronger effect = lower value 0.984 | S. cerevisiae deletion strains, locus YPR141C, strain kar3, stronger effect = lower value 0.982 | S. cerevisiae deletion strains, locus YPR163C, strain tif3, stronger effect = lower value 0.996 | S. cerevisiae deletion strains, locus YPR167C, strain met16, stronger effect = lower value 0.988 | S. cerevisiae deletion strains, strain wtn01, stronger effect = lower value 0.981 | S. cerevisiae strains, strain wild type, stronger effect = lower value 0.998
